Screens as filed in PubChem BioAssay.
PNC inhibitor: inhibitors of perinucleolar compartment assembly; PC3M PTB-GFP, PNC prevalence imaging, 16 h; stronger effect = lower value; activity change (PNC), negative = inhibition, % at 10 µM; 3.1% of 140,000 active; AID 2417;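 active = readout at or below -70, meaning at least 70% loss of cells showing the perinucleolar compartment, a nuclear body marking cancer cells; inconclusive = readout between -30 and a set limit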;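 also: plate controls were DMSO wells for no effect and camptothecin positive control wells for full effect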
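PC3M cells stably expressing PTB-GFP, 750–1000 cells/well, treated 16 h at 37 °C with compound (23 nl of library stock), in duplicate. After paraformaldehyde fixation and Hoechst stain, imaged at 20x; PNC prevalence scored by image analysis.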
ALOX12 inhib: inhibitors of human 12-lipoxygenase (ALOX12). P18054. purified 12-hLO, xylenol orange hydroperoxide absorbance. Potency, µM (series often up to 57.1 µM), inactives show at the top dose activity change, negative = inhibition, hits mostly inhibitors. 0.12% of 150,000 active. AID 1452; active = well fitted inhibition curve with a large enough effect; inconclusive = small, poorly fitted or top-dose-only effect; also: potency is read from the fitted curve at half-maximal effect; nearly all actives have a fitted effect of over 55% in size
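Hydroperoxide formation by human 12-lipoxygenase from 40 uM arachidonic acid was followed colorimetrically via ferric-xylenol orange complex, using the 573/405 nm absorbance ratio. Enzyme concentration was 150 nM, with 30 min reaction at room temperature.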
LMNA splice mod: modulators of lamin A splicing | 0.01% of 200,000 active | Potency, µM (highest dose often 46.1 µM), for the others: at the top dose ratio change, negative = inhibition, actives largely listed as inhibitors | HeLa LMNA splicing GFP/RFP minigene ratio, 48 h; active = well fitted inhibition curve with a large enough effect in the signal ratio, with a control signal flat, not every such curve was filed as active; inconclusive = small, poorly fitted or top-dose-only effect, or effect the other way, or a change in a side signal; the % refers to the signal ratio; also: potency is read from the fitted curve at half-maximal effect
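S3 HeLa stable clones carrying a lamin A-EGFP splicing minigene plus DsRed2 were seeded at 600 cells/well in Opti-MEM with 2% FBS, pin-dosed and incubated 48 h at 37°C. Acumen cytometry (488 nm) gave the GFP/RFP total-intensity ratio.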
HPGD inh: inhibitors of human 15-hydroxyprostaglandin dehydrogenase (HPGD). 4.3% of 150,000 active. purified HPGD, NADH fluorescence kinetic, PGE2 substrate. P15428. Potency, µM, without a hit: at the top dose activity change, negative = inhibition, hits mostly inhibitors; also: potency is read from the fitted curve at half-maximal effect
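NADH formation kinetics: reaction with 30 uM PGE2 and 1 mM NAD+ (final), 20 nM enzyme, Tris-HCl pH 8 with Tween 20, after 15 min compound preincubation at room temperature. Fluorescence change, last versus first of five reads.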
ALDH1A1 inh: blocks purified human ALDH1A1 activity; P00352; Purified ALDH1A1, NADH fluorescence, propionaldehyde substrate; Potency, µM (series often up to 75.3 µM), for the others: top-dose activity, negative = inhibition, most hits filed as inhibitors; 7.3% of 220,000 active; AID 1030;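 also: potency is read from the fitted curve at half-maximal effect; plate controls were no enzyme wells and a reference inhibitor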
Target sequence (P00352 whole entry, looked up): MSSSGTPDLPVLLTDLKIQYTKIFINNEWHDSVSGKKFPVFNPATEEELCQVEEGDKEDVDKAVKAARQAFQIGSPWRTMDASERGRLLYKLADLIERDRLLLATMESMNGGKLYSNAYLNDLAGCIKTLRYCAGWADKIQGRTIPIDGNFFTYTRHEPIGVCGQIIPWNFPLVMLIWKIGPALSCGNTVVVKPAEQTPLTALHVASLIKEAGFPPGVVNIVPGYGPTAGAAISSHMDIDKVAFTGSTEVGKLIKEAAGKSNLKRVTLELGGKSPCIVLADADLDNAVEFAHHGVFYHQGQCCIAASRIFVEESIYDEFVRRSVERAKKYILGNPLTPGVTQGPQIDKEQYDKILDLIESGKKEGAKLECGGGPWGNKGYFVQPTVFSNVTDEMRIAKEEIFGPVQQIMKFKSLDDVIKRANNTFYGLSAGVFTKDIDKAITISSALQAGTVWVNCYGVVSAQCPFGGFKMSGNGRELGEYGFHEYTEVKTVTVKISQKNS
Active calls of the source: *; [ ] = another dose, or the depositor's remark. This is a sample that favours compounds with a hit; in the whole collection about 10% have one here. Unless noted, calls follow the shape of the dose curve; as a rule, active = well fitted inhibition curve with a large enough effect (not every such curve was filed as active); inconclusive = small, poorly fitted or top-dose-only effect, or another doubt; inactive = no such curve, though single readings can be large or run the other way. Unless noted, % is scaled to controls: 0 for no effect and ±100 for the full control effect.

What do the screens show for `c1ccc(OCCN2C3=NCCN3c3ccccc32)cc1`?
PNC inhibitor: -90*; ALOX12 inhib: 1%; LMNA splice mod: -4%; ALDH1A1 inh: 4%

What do the screens show for `O=C(c1ccc(Cl)cc1)c1cnc(Nc2ccccc2Cl)s1`?
PNC inhibitor: 11; ALOX12 inhib: -5%; LMNA splice mod: inconclusive; HPGD inh: -23%; ALDH1A1 inh: -3%

Results for CC(C)(C)c1cnnn1-c1cccc([N+](=O)[O-])c1 ?
ALDH1A1 inh: 4%

How did CCOc1cccc(C(=O)NC(=S)Nc2cccnc2)c1 do in these assays?
PNC inhibitor: -3; ALOX12 inhib: -3%; LMNA splice mod: -16%; HPGD inh: -12%; ALDH1A1 inh: inconclusive

How did O=C(c1cnccn1)N1CCC2(CC1)CCN(c1ccncc1)CC2 do in these assays?
ALOX12 inhib: 4%; HPGD inh: 2%; ALDH1A1 inh: 10%

How did CC1(c2ccccc2)NC(=O)N(CCOc2ccccc2)C1=O (centres undefined) do in these assays?
PNC inhibitor: -10; ALOX12 inhib: -3%; LMNA splice mod: 17%; HPGD inh: 1%; ALDH1A1 inh: 22µM*

How did O=C(Nc1nnc(C(F)(F)F)s1)c1ccc(N2C(=O)C3C4C=CC(C4)C3C2=O)cc1 (centres undefined) do in these assays?
PNC inhibitor: 14; ALOX12 inhib: 1%; LMNA splice mod: inconclusive; HPGD inh: 14µM*; ALDH1A1 inh: 1%

How did CC1(C)CC(=O)c2sc(NC(=O)C3CC3)nc2C1 do in these assays?
PNC inhibitor: 27; ALOX12 inhib: 4%; LMNA splice mod: -11%; HPGD inh: -26%; ALDH1A1 inh: 11µM*

How did COc1cc(Cl)c(C)cc1NC(=O)c1cc(S(=O)(=O)N2CCCC2)ccc1F do in these assays?
LMNA splice mod: -13%[46 µM]

What do the screens show for `CC(C)Cn1c2c(c(O)c(C(=O)Nc3ncccc3O)c1=O)CCCC2`?
PNC inhibitor: -91*; ALOX12 inhib: 1%; LMNA splice mod: inconclusive; HPGD inh: -8%; ALDH1A1 inh: 7.9µM*

Results for CCOC(=O)c1cc2c(C)[nH]c(C)c2cc(C(=O)OCC)c1=O ?
LMNA splice mod: -8%[46 µM]; ALDH1A1 inh: 25µM*

What do the screens show for `Cc1ccc(-c2nc3sc(CCNC(=O)c4ccc(C)c(C)c4)c(C)n3n2)cc1`?
LMNA splice mod: -2%[46 µM]

How did Cc1ccc(-n2c(SCC(=O)Nc3cc(S(=O)(=O)N4CCOCC4)ccc3Cl)nc3ccccc3c2=O)cc1 do in these assays?
PNC inhibitor: 11; ALOX12 inhib: 1%; LMNA splice mod: -4%; HPGD inh: -5%; ALDH1A1 inh: 5%

How did O=C1c2ccccc2C(=O)N1CCCCN(C(=O)c1cc([N+](=O)[O-])ccc1Cl)c1ccc(Cl)cc1 do in these assays?
PNC inhibitor: inconclusive; ALOX12 inhib: -1%; LMNA splice mod: -11%; HPGD inh: -15%; ALDH1A1 inh: 5µM*

How did COc1ccc(N2CCN(S(=O)(=O)c3cnc[nH]3)CC2)cc1 do in these assays?
ALDH1A1 inh: 4%

What do the screens show for `O=C(Nc1cccc(F)c1)N1CCC2(CC1)CCN(C(=O)c1cc(C(F)(F)F)cc(C(F)(F)F)c1)CC2`?
ALOX12 inhib: -2%; HPGD inh: -10%; ALDH1A1 inh: 9%

Results for Cc1cc(C)n(CC(=O)O)c(=O)c1[N+](=O)[O-] ?
LMNA splice mod: 5%[46 µM]; ALDH1A1 inh: -28%

How did CCOC(=O)c1sc(NC(=O)c2cccc(S(=O)(=O)N3c4ccccc4CC3C)c2)cc1C (centres undefined) do in these assays?
PNC inhibitor: -95*; ALOX12 inhib: -1%; LMNA splice mod: inconclusive; HPGD inh: -7%; ALDH1A1 inh: inconclusive

What do the screens show for `S=C(Nc1ccc(Nc2ccccc2)cc1)Nc1ccccn1`?
ALDH1A1 inh: 16µM*

What do the screens show for `O=C(Nc1nc2ccccc2s1)NC1CCCCC1`?
LMNA splice mod: -12%[46 µM]; ALDH1A1 inh: inconclusive

What do the screens show for `C/[N+]([O-])=C\CC(=O)c1ccc(-c2ccccc2)cc1`?
LMNA splice mod: -4%[46 µM]; ALDH1A1 inh: 28µM*

What do the screens show for `COc1ccc(NC(=S)Nc2ccc3nsnc3c2)cc1`?
PNC inhibitor: 14; ALOX12 inhib: -3%; LMNA splice mod: 2%; HPGD inh: -4%; ALDH1A1 inh: 22µM*

What do the screens show for `CCOC(=O)N1CCN(C(=O)C(C)(C)Oc2ccc(Cl)cc2)CC1`?
PNC inhibitor: 26; ALOX12 inhib: 1%; LMNA splice mod: 4%; HPGD inh: -6%; ALDH1A1 inh: inconclusive

How did O=C(NCc1ccco1)C1CCN(C(=O)c2cc3sccc3n2Cc2ccc(Cl)cc2)CC1 do in these assays?
PNC inhibitor: 8; ALOX12 inhib: -9%; LMNA splice mod: 15%; HPGD inh: -6%; ALDH1A1 inh: 13µM*

Results for CC(=O)Nc1ccc(NC(=O)C(C)OC(=O)CN(C)S(=O)(=O)c2ccc(Cl)cc2)cc1 (centres undefined) ?
PNC inhibitor: -113*; ALOX12 inhib: 0%; LMNA splice mod: 2%; HPGD inh: -3%; ALDH1A1 inh: 2%

Results for Cc1ccc(-c2nn(-c3ccccc3)cc2CN(Cc2ccccc2)C(=O)c2ccco2)o1 ?
PNC inhibitor: inconclusive; ALOX12 inhib: -13%; LMNA splice mod: 0%; HPGD inh: -27%; ALDH1A1 inh: 11µM*

What do the screens show for `O=C(N/N=C/C=C/c1ccc([N+](=O)[O-])cc1)c1cccs1`?
PNC inhibitor: 61; ALOX12 inhib: -4%; LMNA splice mod: 12%; HPGD inh: 16µM*; ALDH1A1 inh: -12%

What do the screens show for `Cc1cc(C)cc(NS(=O)(=O)c2ccc3c(c2)NC(=O)C(C)S3)c1` (centres undefined)?
LMNA splice mod: -5%[46 µM]

What do the screens show for `COc1cc(CCC(=O)OCC(=O)Nc2ccccc2OC(F)F)cc(OC)c1OC`?
LMNA splice mod: -11%[46 µM]; ALDH1A1 inh: 4%

Results for O=C(O)CC/C(=C\c1ccc(N2CCCC2)c([N+](=O)[O-])c1)c1nc2ccccc2s1 ?
LMNA splice mod: -19%[46 µM]; ALDH1A1 inh: 1.3µM*

Results for Cn1ncc(Cl)c1C(=O)Nc1cccc(Cl)c1 ?
PNC inhibitor: -3; ALOX12 inhib: -19%; LMNA splice mod: -9%; HPGD inh: 13µM*; ALDH1A1 inh: 7.9µM*
